Assay [1] concerns Human papillomavirus type 1a protein E7 (residues 44-93). The assay is described as follows: small molecules binding HPV E7 44-93 – biochemical, small-molecule microarray, residues 44-93, 635 nm fluorescence, primary screen (AID 1108).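 Note: E7 fragment applied at 1 µg/mL in TBST for 1 h at 4 C; score combines spot fluorescence with its signal to noise ratio.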 The following applies: fluorescence 635 nm, higher = more signal.
Assay [2] can be described thus: hepatitis C replication reporter changes, two-sided – Huh7 cells, luciferase reporter, HCV replication inhibitor project, primary screen (AID 1109).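 Note: huh7 hepatoma cells harbouring a luciferase neomycin HCV replicon reporter; luciferase luminescence as measure of HCV replicon replication; test concentration not given here.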 Particulars: Huh7 HCV replicon luciferase reporter, 48 h; higher = more signal. (Reporter assays use an easily measured gene product as a stand-in for the process of interest.)
Assay [3] has as its target Left-right determination factor 2 (Homo sapiens) (UniProt O00292). The assay is described as follows: small molecules binding LEFTY2 protein – biochemical, small-molecule microarray, 635 nm fluorescence scan, primary screen (AID 1110). Particulars: higher = more signal.
The target of assay [4] is Calmodulin-1 (Homo sapiens) (UniProt P0DP23). The assay is described as follows: small molecules binding calmodulin-1 with EGTA – biochemical, small-molecule microarray, Cy5-labelled CALM1, profiling panel (AID 1111).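 Note: labelled calmodulin applied in Tris saline Tween buffer holding calcium plus EGTA and DTT.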 Particulars: Cy5-CALM1 binding fluorescence, higher = more signal.
The target is the same in assay [5]. The experiment in a line: small molecules binding Ca-loaded calmodulin-1 – biochemical, small-molecule microarray, Cy5-labelled CALM1, plus calcium, artefact control for SMM control-protein annotation, profiling panel (AID 1112).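 Note: score merges spot fluorescence with signal to noise from triplicate slides.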 Particulars: Cy5-CALM1 binding fluorescence, higher = more signal.
Assay [6] in a line: probe aWnt5a binding to arrayed compounds – biochemical, biotinylated probe, 635/667 nm fluorescence, primary screen (AID 1113).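 Note: score merges 667 nm fluorescence intensity with signal-to-noise per printed feature.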 The following applies: small-molecule microarray, higher = more signal.
A short description of assay [7]: probe aShh binding to arrayed compounds – biochemical, biotinylated probe, 635/667 nm fluorescence, primary screen (AID 1114).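 Note: probe is biotin-labelled aShh protein from a stem cell growth factor screen; measures binding of labelled protein to compounds printed on the slide; score merges feature fluorescence at 667 nm with signal-to-noise.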 The following applies: small-molecule microarray, higher = more signal.
Assay [8] can be described thus: probe aNog binding to arrayed compounds – biochemical, biotinylated probe, 635/667 nm fluorescence, primary screen (AID 1115).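 Note: probe is biotinylated aNog protein used at 0.15 µg/mL for 1 h at 4 C; z-score combines 667 nm fluorescence of each spot with its signal to noise.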 Particulars: small-molecule microarray, higher = more signal.
Assay [9] deals with Torsin-1A-interacting protein 1 (Homo sapiens) (UniProt Q5JTV8). The assay is described as follows: compound microarray binding of lysate hLAP1 – cell lysate, small-molecule microarray, COS7 lysate, 635/667 nm fluorescence, primary screen (AID 1116). The following applies: 635 nm fluorescence, higher = more signal.
For assay [10], the target named is Alpha-bungarotoxin (Bungarus multicinctus) (UniProt P60615). The experiment in a line: compounds binding labelled alpha-BTX control protein – biochemical, small-molecule microarray, Alexa647 label, 635/667 nm fluorescence, artefact control for SMM control protein annotation, profiling panel (AID 1117). Particulars: alpha-BTX-A647 binding fluorescence, higher = more signal.
Chain of Alpha-bungarotoxin (Bungarus multicinctus) (P60615 whole entry, looked up): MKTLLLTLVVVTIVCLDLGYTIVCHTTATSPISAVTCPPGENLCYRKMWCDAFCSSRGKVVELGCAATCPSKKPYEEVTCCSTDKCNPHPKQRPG

Chain of Left-right determination factor 2 (Homo sapiens) (O00292 whole entry, looked up): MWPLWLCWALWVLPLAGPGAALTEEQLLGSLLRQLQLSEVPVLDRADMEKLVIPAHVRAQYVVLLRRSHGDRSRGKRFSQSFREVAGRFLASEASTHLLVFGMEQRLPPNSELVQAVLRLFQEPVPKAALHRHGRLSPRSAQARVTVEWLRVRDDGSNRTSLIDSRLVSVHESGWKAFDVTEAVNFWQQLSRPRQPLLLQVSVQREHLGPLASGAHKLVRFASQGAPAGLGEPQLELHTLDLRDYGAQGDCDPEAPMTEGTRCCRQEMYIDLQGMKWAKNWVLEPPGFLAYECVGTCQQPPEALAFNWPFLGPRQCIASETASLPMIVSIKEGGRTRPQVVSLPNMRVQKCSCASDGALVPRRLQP
Chain of Torsin-1A-interacting protein 1 (Homo sapiens) (Q5JTV8 whole entry, looked up): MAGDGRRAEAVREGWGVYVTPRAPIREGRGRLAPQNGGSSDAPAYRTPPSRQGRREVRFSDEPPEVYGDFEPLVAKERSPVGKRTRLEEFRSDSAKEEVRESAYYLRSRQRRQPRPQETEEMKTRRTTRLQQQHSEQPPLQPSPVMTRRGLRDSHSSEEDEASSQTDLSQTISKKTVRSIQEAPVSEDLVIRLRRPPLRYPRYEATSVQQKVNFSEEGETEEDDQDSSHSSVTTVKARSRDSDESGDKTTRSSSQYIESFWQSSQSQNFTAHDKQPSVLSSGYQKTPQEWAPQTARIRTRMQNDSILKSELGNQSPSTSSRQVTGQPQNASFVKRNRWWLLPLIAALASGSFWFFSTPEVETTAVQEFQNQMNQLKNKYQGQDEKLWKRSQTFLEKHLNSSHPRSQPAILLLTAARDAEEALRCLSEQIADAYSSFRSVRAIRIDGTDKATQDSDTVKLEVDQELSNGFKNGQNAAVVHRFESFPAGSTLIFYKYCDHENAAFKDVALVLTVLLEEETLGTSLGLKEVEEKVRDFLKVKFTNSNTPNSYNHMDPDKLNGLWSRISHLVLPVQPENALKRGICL

In the case of `C=C(C(=O)CC[C@@H](OC(=O)c1cccnc1)c1ccccc1OCCO)C(C)C`, the composite z-score in assay [1] is -0.139; in [3], 0.373; in assay [4] it was -0.948; in assay [5], -0.895; in assay [6], -0.0643; in [7], -0.0977. Also, the composite z-score is -0.247 in assay [8], 1.85 in assay [9] and 0.593 in assay [10]. In assay [2], the z-score is -2.35.

Regarding `COCCCNC(=O)[C@@]1(C)c2ccccc2C(=O)N(C(C)C)[C@H]1c1ccc(CO)cc1`, the composite z-score is 0.761 in assay [1]; 0.577 in assay [3]; -0.342 in assay [4]; -0.574 in [5]; -0.152 in assay [6]; -0.01 in assay [7]. The composite z-score was -0.0247 in [8], 0.999 in [9] and 0.547 in assay [10]. The z-score in [2] was -0.659.

As to `CC(C)[Si](C#Cc1ccc(Oc2ccccc2)cc1)(O[Si](C#Cc1ccc(Oc2ccccc2)cc1)(C(C)C)C(C)C)C(C)C`, the composite z-score is 0.328 in assay [1]; 0.567 in assay [3]; -0.185 in assay [4]; 0.307 in [5]; 0.0561 in [6]; -0.0337 in assay [7]. Further, the composite z-score in assay [8] was -0.12; in assay [9], 0.0811; in assay [10], 0.262. In addition, in [2], the z-score was 0.651.

For the compound `C=CCC(OC(C)=O)[C@@H]1[C@@H](N(Cc2ccc(-c3ccccc3)cc2)C(=O)Cc2ccc(OC)cc2)c2cc(OCCCO)ccc2N1C(=O)Cc1ccc2ccccc2c1` (stereo not given in full), the composite z-score in assay [1] is -0.285; in assay [3], -0.305; in assay [4], -0.247; in assay [5], 0.831; in assay [6] it was -0.0297; in assay [7] it was -0.0769. Moreover, the composite z-score in [8] was -0.366; in assay [9], -0.172; in assay [10], 0.87. The compound further gave a z-score in [2] of -1.14.

For the compound `CC(C)NC(=O)[C@@]1(C)c2ccccc2C(=O)N(Cc2cc(C(F)(F)F)cc(C(F)(F)F)c2)[C@H]1c1ccc(CO)cc1`, the composite z-score was 1.02 in [1]; -0.826 in assay [3]; 0.226 in assay [4]; 0.764 in assay [5]; -0.101 in [6]; -0.0398 in assay [7]. Moreover, the values for the composite z-score in assay [8], in assay [9] and in assay [10] were 1.07, 0.454 and -0.361, respectively. In addition, the z-score in [2] was -0.319.

For the compound `C=C(/C(=C/C[C@H](OC(C)=O)c1ccc(CO)o1)c1cc(C(=O)OC)ccc1OC)C(C)C`, the composite z-score in assay [1] was -0.3; in assay [3], -0.183; in assay [4], -0.0278; in [5] it was -0.061; in assay [6], -0.0506; in [7] it was 0.318. In addition, the composite z-score in [8] is 0.168; in assay [9], 0.0916; in assay [10], -0.829. Further, the z-score in assay [2] is -2.22.

For the compound `C=CCOC(=O)[C@H]1[C@@H]2C(=O)O[C@@H](c3ccccc3)[C@@H](c3ccccc3)N2[C@@H](c2ccc(OCCOC(=O)[C@H]3C[C@H]4C(=O)N[C@@H](CCCCNC(C)=O)C(=O)N4[C@H]3c3cccc(OCCO)c3)cc2)[C@]12C(=O)Nc1ccccc12`, the composite z-score was 1.36 in assay [1]; 0.578 in assay [3]; 2.53 in [4]; -0.0073 in assay [5]; -0.101 in assay [6]; 0.13 in assay [7]. Moreover, the composite z-score stood at 0.0588 in [8], 1.22 in assay [9] and 0.977 in [10]. The z-score in [2] is -1.47.

With `COc1ccc([Si](C)(C)[C@H]2[C@H](CC(=O)N3Cc4ccccc4C[C@H]3CO)O[C@@]3(C(=O)N(Cc4cccc(N5CCC5=O)c4)c4ccccc43)[C@@H]2C)cc1`, the composite z-score in assay [1] was 1.37; in assay [3], 0.903; in assay [4], -0.293; in assay [5], -1.02; in assay [6], -0.0425; in [7] it was 0.2. The composite z-score in [8] is 0.0308; in assay [9], 0.626; in [10], -0.0509. Besides, the z-score in assay [2] was -3.58.

As for `CCC(CC)C(O)C1C=CC2C(=O)NC(=O)C2N1Nc1ccccn1` (stereo not given), the composite z-score in assay [1] is 0.365; in assay [3] it was 0.255; in assay [4] it was 0.0646; in assay [5], -0.161; in assay [6], -0.0704; in [7], -0.217. Also, the composite z-score in assay [8] came to 0.455; in [9], 0.275; in assay [10], 0.512. The compound further showed a z-score in assay [2] of -0.642.

For `NC(=O)NCC#Cc1ccc2c(c1)[C@]1(C(=O)N2)[C@H](c2ccccc2OCCO)N2[C@H](c3ccccc3)[C@H](c3ccccc3)OC(=O)[C@H]2[C@@H]1C(=O)Nc1nc2ccccc2s1`, the composite z-score in assay [1] was 1.36; in [3] it was 0.0464; in assay [4] it was 0.873; in assay [5] it was 0.745; in assay [6], -0.0944; in assay [7], -0.266. Besides, the composite z-score turned out to be 0.448 in [8], 0.286 in assay [9] and 1.29 in assay [10]. In [2], this compound came in with a z-score of -0.809.

As for `CCCCCCc1nc(-c2ccc(OC)nc2)cc2c1[Si](C(C)C)(C(C)C)O[C@H]2c1ccccc1`, the composite z-score in assay [1] is -0.103; in assay [3] it was 0.28; in [4] it was -0.0918; in assay [5], 0.176; in [6], -0.176; in assay [7], 0.108. Further, the composite z-score is -0.234 in assay [8], -0.476 in assay [9] and 0.0237 in assay [10]. The z-score in [2] was -0.657.

Values taken from PubChem BioAssay.
